For 32 molecules, Potency results are on record in PubChem BioAssay (Tox21).

SMILES strings stand for the structures. “And” between values parts separate entries of the source, which are not always exact repeats. Identical values can stand only once. Records with an inconclusive call do not appear. Entries that show only a call come without a potency. The source made the active and inactive calls. The call rests on the fitted dose curve; in most records, active means well fitted inhibition curve with a large enough effect in the repeat runs; inconclusive means weak or mixed curves; inactive means no such curve, though single readings can be large or run the other way.
Potency means the concentration at half of the fitted maximal effect.

Chain of Cytochrome P450 2D6 (Homo sapiens) (P10635 whole entry, looked up): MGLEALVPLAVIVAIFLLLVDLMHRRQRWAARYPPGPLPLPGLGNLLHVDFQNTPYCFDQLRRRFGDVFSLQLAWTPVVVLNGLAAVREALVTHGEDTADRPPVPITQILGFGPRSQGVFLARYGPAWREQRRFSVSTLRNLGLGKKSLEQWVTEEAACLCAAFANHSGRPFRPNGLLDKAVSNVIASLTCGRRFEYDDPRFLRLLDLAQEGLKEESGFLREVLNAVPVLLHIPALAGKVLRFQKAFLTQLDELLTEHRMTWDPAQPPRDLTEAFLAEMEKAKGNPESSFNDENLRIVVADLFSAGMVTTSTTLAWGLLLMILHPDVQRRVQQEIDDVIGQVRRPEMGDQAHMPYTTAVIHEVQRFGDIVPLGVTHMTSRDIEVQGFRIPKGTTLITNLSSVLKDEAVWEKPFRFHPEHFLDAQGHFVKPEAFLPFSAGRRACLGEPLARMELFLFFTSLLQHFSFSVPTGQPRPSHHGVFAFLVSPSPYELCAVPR

For the first test, the target named is Cytochrome P450 2D6 (Homo sapiens) (UniProt P10635). In words: Cytochrome P450 Family 2 Subfamily D Member 6 (CYP2D6) small molecule antagonists: luciferase reporter qHTS assay (AID 1671196). Further: nearly all actives have a fitted effect of over 50% in size. As to conditions: P450-Glo CYP2D6 enzyme assay, luciferin luminescence, 1 h; series mostly up to 115 µM. Put shortly:
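Read-out is luminescence from luciferin formed by CYP2D6 turnover of a proluciferin substrate, recorded as relative luminescence units. Reactions ran 1 h at room temperature after NADPH regeneration solution was added.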
A general note: Reporter assays use an easily measured gene product as a stand-in for the process of interest.
As to `COc1nc(C)nc(NC(=O)NS(=O)(=O)c2ccccc2Cl)n1`, the Potency entry was “inactive”.

Regarding `CNC(=O)Oc1cc(C)cc(C(C)C)c1`, the Potency was 39.9 µM (active).

`Cc1cnc2c(C(=O)O)c(Cl)ccc2c1`: the Potency entry is “inactive”.

Consider `[O]=[Cr][O][Cr]=[O]`, for which the Potency was 2.58 µM (active).

In the case of `COC(=O)c1ccccc1S(=O)(=O)NC(=O)Nc1nc(C)nc(OC)n1`, the Potency was 8.88 µM (active).

Take `ClC1(Cl)C2(Cl)C3(Cl)C4(Cl)C(Cl)(Cl)C5(Cl)C3(Cl)C1(Cl)C5(Cl)C24Cl` (configuration not stated): the Potency entry is “inactive”.

As for `CN/C(=N\[N+](=O)[O-])NCc1cnc(Cl)s1`, the Potency entry is “inactive”.

As to `CCc1cccc(C)c1N(C(=O)CCl)[C@@H](C)COC`, the Potency entry was “inactive”.

As for `CN1C2CCC(C)(C)C1CC(OC(=O)C(O)(c1cccs1)c1cccs1)C2` (configuration not stated), the Potency is 15.5 µM (active).

With `COc1cnc(OC)n2nc(NS(=O)(=O)c3c(OCC(F)F)cccc3C(F)(F)F)nc12`, the Potency result was “inactive”.

Regarding `O=c1[nH]c(Cl)c(Cl)cc1Cl`, the Potency result is “inactive”.

Regarding `C=CC(=O)[O][Sn]([CH2]CCC)([CH2]CCC)[CH2]CCC`, the Potency was 1.26 µM (active).

`N#CCCl`: the Potency is 29.5 µM (active).

Turning to `CCN(CC)Cc1nccn1-c1ccc([N+](=O)[O-])cc1C(=O)c1ccccc1Cl`, the Potency was 3.09 µM (active).

`CN1C(=O)[C@@H](NC(=O)c2cc3ccccc3[nH]2)N=C(c2ccccc2)c2ccccc21`: the Potency result was “inactive”.

`Clc1cc(Cl)c(-c2cc(Cl)c(Cl)cc2Cl)cc1Cl`: the Potency entry is “inactive”.

Consider `C=CCBr`, for which the Potency was 33.6 µM (active).

On to `c1ccc(N=NNc2ccccc2)cc1`, for which the Potency was 65.4 µM (active) and 63.3 µM (active).

For `BrCCCBr`, the Potency entry is “inactive”.

As for `CSSC`, the Potency entry was “inactive”.

The next test deals with Cytochrome P450 2C19 (Homo sapiens) (UniProt P33261). In words: Cytochrome P450 Family 2 Subfamily C Member 19 (CYP2C19) small molecule antagonists: luciferase reporter qHTS assay (AID 1671197). Further: nearly all actives have a fitted effect of over 65% in size. The settings on record: P450-Glo CYP2C19 enzyme, luciferin luminescence, 1 h; series mostly up to 115 µM. In short, it runs like this: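 Quantitative high-throughput screen of the Tox21 library using CYP2C19 with proluciferin substrate. Reaction: NADPH regeneration, 37C, 1 h, after 10 min compound preincubation at room temperature. Readout: luminescence.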
Chain of Cytochrome P450 2C19 (Homo sapiens) (P33261 whole entry, looked up): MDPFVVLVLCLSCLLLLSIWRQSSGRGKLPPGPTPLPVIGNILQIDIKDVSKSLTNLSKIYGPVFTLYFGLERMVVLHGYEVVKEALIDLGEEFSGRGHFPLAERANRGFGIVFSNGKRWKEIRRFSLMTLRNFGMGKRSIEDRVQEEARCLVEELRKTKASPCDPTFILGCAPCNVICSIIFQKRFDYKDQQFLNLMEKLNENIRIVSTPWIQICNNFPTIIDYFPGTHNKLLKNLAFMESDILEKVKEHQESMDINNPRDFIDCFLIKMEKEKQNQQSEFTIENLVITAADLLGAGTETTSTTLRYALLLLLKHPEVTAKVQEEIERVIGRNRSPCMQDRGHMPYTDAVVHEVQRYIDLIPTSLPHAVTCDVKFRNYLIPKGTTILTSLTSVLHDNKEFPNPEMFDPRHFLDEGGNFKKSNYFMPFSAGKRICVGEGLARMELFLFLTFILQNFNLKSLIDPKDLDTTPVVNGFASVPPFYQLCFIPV
`CCOP(=S)(NC(C)C)Oc1ccccc1C(=O)OC(C)C` (configuration not stated): the Potency was 0.2 µM (active).

On to `CC(C)=CC1C(C(=O)OC(C#N)c2cccc(Oc3ccccc3)c2)C1(C)C` (configuration not stated), for which the Potency was 31.7 µM (active).

With `Oc1cc(Cl)c(Cl)c(Cl)c1Cl`, the Potency result was “inactive”.

`CC(C)c1c(CN(C)C(C)Cc2ccccc2)n(C)n(-c2ccccc2)c1=O` (configuration not stated): the Potency is 6.92 µM (active).

Consider `CCC(C)Br` (configuration not stated), for which the Potency entry is “inactive”.

For `CNC(=O)CSP(=O)(OC)OC`, the Potency entry was “inactive”.

`CC(=O)C(Cl)C(=O)N(C)C` (configuration not stated): the Potency entry was “inactive”.

For `CCC(C)Nc1c([N+](=O)[O-])cc(C(C)(C)C)cc1[N+](=O)[O-]` (configuration not stated), the Potency is 25.2 µM (active).

As to `O=[N+]([O-])c1cc(C(F)(F)F)c(Cl)c([N+](=O)[O-])c1Nc1ncc(C(F)(F)F)cc1Cl`, the Potency was 12.6 µM (active).

Consider `CCCCC(CC)COC(=O)c1ccccc1C(=O)OCC(CC)CCCC` (configuration not stated), for which the Potency was 14.2 µM (active).

For the molecule `OCC(Br)CBr` (configuration not stated), the Potency entry was “inactive”.

Regarding `CCC1COC(Cn2cncn2)(c2ccc(Cl)cc2Cl)O1` (configuration not stated), the Potency was 0.317 µM (active).
